From PubChem
Most compounds without a hit are left out; they make up all but 3.2% or so of the library.
CHT block – inhibits the human high affinity choline transporter | B-score at 10 µM | actives 0.86% (n = 310,000) | CHT-expressing cells, membrane potential dye, choline response; hits give low values;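 active = B-score over 3 SD under the library average, and starting fluorescence ratio not unusually high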;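 note: choline stimulus applied at its EC90 after an EC20 pre-addition; B-score computed on integrated fluorescence ratio after choline addition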
Target sequence (Q9GZV3 whole entry, looked up): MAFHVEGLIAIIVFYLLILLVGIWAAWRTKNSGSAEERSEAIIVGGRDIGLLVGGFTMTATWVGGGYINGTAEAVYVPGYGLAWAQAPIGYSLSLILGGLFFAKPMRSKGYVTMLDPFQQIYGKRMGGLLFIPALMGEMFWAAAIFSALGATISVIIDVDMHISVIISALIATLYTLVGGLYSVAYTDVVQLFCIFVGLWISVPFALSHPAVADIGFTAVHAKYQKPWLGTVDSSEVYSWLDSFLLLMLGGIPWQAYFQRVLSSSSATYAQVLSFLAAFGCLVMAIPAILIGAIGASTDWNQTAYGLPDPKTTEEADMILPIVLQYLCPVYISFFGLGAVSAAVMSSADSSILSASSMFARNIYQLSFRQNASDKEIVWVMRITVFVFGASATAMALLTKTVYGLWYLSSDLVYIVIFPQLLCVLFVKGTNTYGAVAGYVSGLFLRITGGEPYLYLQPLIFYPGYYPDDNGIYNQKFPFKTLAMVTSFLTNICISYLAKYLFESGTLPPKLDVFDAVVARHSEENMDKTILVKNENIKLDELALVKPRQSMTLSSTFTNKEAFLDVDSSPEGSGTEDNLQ
Kir21 block – inhibitors of mouse Kir2.1 inward-rectifier potassium channel; HEK293-Kir2.1, FluxOR thallium flux fluorescence; hits give low values; actives 0.85% (n = 310,000); B-score at 10 µM; P35561; AID 1672;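 active = fluorescence ratio B-score at or below minus 3 SD of library scores, with starting-brightness B-score within 2 SD, cut at about -4.2 in these data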;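 note: channel flux triggered by added potassium and thallium sulfate stimulus; B-score of peak minus minimum fluorescence over baseline after thallium stimulus; more negative B-score means stronger Kir2.1 block with less thallium influx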
TMEM16A inh – mouse TMEM16A channel inhibition, primary screen. Q8BHY3. HEK293 TMEM16A/YFP iodide influx fluorescence, ionomycin. normalized B-score (activity score, 25-100; higher = stronger inhibition) at 10 µM. actives 1.2% (n = 310,000);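 active = ratio plate-corrected score three or more library SD toward inhibition, starting fluorescence score within five deviations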;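 note: score derived from kinetic fluorescence span divided by baseline fluorescence per well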
Rce1 inh – yeast Ras-converting enzyme inhibition; Q03530; yeast membranes, quenched prenylated peptide cleavage fluorescence; calls only; actives 0.27% (n = 290,000);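 active = fall in fluorescence gain of 50% or more versus controls, with final raw signal at or below 3038400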;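 note: plate controls were neutral control wells for no effect and wells lacking membranes for full effect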
CHT allo act – allosterically activates the human high affinity choline transporter; CHT-expressing cells, membrane potential dye, choline EC20; hits give high values; LV-AA mutant CHT in HEK293 cells; B-score at 10 µM; actives 0.49% (n = 310,000); AID 488977;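 active = initial fluorescence not abnormally high and integrated response B-score, plate-corrected, over 3 SD above library mean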
TMEM16A act – mouse TMEM16A channel activation, primary screen. Q8BHY3. HEK293 TMEM16A/YFP-H148Q/I152L, iodide quench fluorescence; hits give low values. B-score at 10 µM. actives 0.3% (n = 340,000);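 active = fluorescence-ratio B-score plate-corrected deviation score at least 3 library SD below zero, with starting fluorescence score within 5 deviations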;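 note: channel opened by trigger with iodide after compound preincubation; score built on the fluorescence ratio of max minus min over baseline; more negative score means more quench and so TMEM16A activation or potentiation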
Active calls of the source: *; i = inactive; . = no result given; + = active, no number.

SMILES	CHT block	Kir21 block	TMEM16A inh	Rce1 inh	CHT allo act	TMEM16A act
CC(=O)c1ccccc1NC(=O)c1ccc2c(c1)NC(=O)C(C)S2 (stereo not drawn)	i	1.79	i	i	i	i
COc1ccc(N2C(=O)C3CCCN3C2c2ccc(C)o2)cc1Cl (stereo not drawn)	i	-1.34	25*	i	i	i
COc1ccc(-c2[nH]n(-c3ccc([N+](=O)[O-])cc3)c(=O)c2C=NCCN2CCNCC2)cc1	i	-2.03	i	i	9.26*	.
CCOC(=O)c1c(NC(=O)CSc2nc3ccccc3s2)sc(C(C)=O)c1C	i	0.28	25*	i	i	i
CCOc1ccc(CNCCc2ccc(S(N)(=O)=O)cc2)cc1	i	0.39	i	i	i	i
COc1ccc(CNC(=O)C2CCC(CNS(=O)(=O)c3ccccc3)CC2)cc1 (stereo not drawn)	i	-2.46	i	i	i	i
O=C(CC(Nc1ccc(F)cc1)c1ccccc1)c1ccccc1 (stereo not drawn)	i	-0.99	i	+	i	i
COc1ccccc1C(=O)N1CCN(Cc2ccc3c(c2)OCO3)CC1	i	-0.23	i	i	i	-14.4*
COc1cc2c(cc1OC)C(C)N(C(=O)c1cc3c(=O)oc4ccc(C)cc4c3s1)CC2 (stereo not drawn)	i	0.44	i	+	i	i
C[C@@]12CCC=C[C@H]1[C@H](c1ccc(/C=C/c3ccccc3)cc1F)N(Cc1ccccc1)C2=O	i	1.78	i	+	i	i
Cc1ccc(C(C)C)cc1OCC(=O)N/N=C/c1ccc2c(c1)OCCO2	i	-0.05	100*	i	i	i
CCOc1ccc(NC(=O)c2nnn(CC(=O)Nc3ccccc3OCC)c2N)cc1	i	0.96	i	i	i	i
OCCNCc1cc(Br)ccc1OCc1ccc(Cl)cc1	i	-4.95*	i	i	i	i
CCOCc1cnc(C)nc1NCC(=O)c1c(C)n(C)c2ccc(OC)cc12	.	0.01	.	i	.	i
Cc1ncc([N+](=O)[O-])n1CC(=O)Nc1ccc(F)c(Cl)c1	i	0.48	i	i	i	i
CCOC(=O)c1sc(NC(=O)CSc2nc(-c3ccco3)cc(C(F)(F)F)n2)c(C(=O)OC)c1C	i	-1.52	i	i	i	i
CC(=O)c1ccc(N2CCN(S(=O)(=O)c3c(C)[nH]c(C)c3C(=O)N3CCCCC3)CC2)cc1	i	-1.02	i	i	i	i
COC(=O)c1ccccc1NC1=C/C(=N\S(=O)(=O)c2ccc(C(=O)O)cc2)c2ccccc2C1=O	i	-0.71	i	i	i	i
CSc1ccccc1OCc1cc(C(=O)N2CCSCC2)no1	i	1.07	i	i	i	i
CCCOc1ccc(-c2c(C(=O)N/N=C/c3cccs3)nnn2-c2nonc2N)cc1	i	0.54	i	+	i	i
CCOC(=O)c1cc(NC(=O)N(C(C)C)C(C)C)c(C)nc1C	i	-2.41	i	i	i	i
CC(C)CC(=O)Nc1ccc2oc(-c3cccnc3)nc2c1	i	0.53	i	+	i	i
CC(C)(C)c1ccc(C(=O)N2CCN(C(=O)c3ccco3)CC2)cc1	i	1.75	i	i	i	i
Cc1cc(=O)[nH]c(SCC(=O)Nc2ccc(Br)cc2)c1C#N	i	-3.01	100*	i	i	i
COc1ccc(-c2noc(CSc3nc4sc(C)c(C)c4c(=O)n3-c3ccccc3)n2)cc1OC	i	-1.7	i	i	i	i
SMILES	CHT block	Kir21 block	TMEM16A inh	Rce1 inh	CHT allo act	TMEM16A act
O=C1CC(C(=O)N2CCc3ccccc32)CN1c1cccc(C(F)(F)F)c1 (stereo not drawn)	.	.	.	.	.	i
Fc1ccc(CNn2cnnc2SCc2ccc(F)cc2)cc1	i	-3.12	i	.	i	i
Nc1nc2c(s1)COc1ccccc1-2	i	-0.19	i	i	i	i
O=C1NN(c2ccc(Cl)c(Cl)c2)C(=O)/C1=C/c1cccc(OC(=O)c2cccs2)c1	i	-4.38*	i	i	i	.
COc1cc(/C=C2\C(=N)N3N=C(N4CCOCC4)SC3=NC2=O)ccc1OC(=O)c1ccccc1	i	-2.79	100*	i	i	i
CCC1CCCCN1CCCNC(=O)Cn1cnc2sc(C)c(S(=O)(=O)N3CC(C)CC(C)C3)c2c1=O (stereo not drawn)	i	0.6	i	i	i	i
COc1ccc(CN2CCN(C(=O)C3CCC(CNS(=O)(=O)c4ccccc4)CC3)CC2)c(OC)c1OC (stereo not drawn)	i	-0.58	i	i	i	i
COc1cc(/C=C2\S/C(=N/S(=O)(=O)c3ccc(C)cc3)NC2=O)c([N+](=O)[O-])cc1OC	-7.41*	0.72	i	i	i	i
Cc1ccc(-c2cc(C)nc3nc(N)nn23)cc1	i	-0.24	i	+	i	i
Cc1ccc(S(=O)(=O)N2[C@@H](c3cccc(Cl)c3)C(C(=O)O)=CC[C@H]2c2ccc(Cl)cc2)cc1	i	.	100*	.	i	i
C[C@@]12C(=O)N(CCO)CC(=O)N1[C@H](/C=C/c1ccccc1)[C@@H]1C(=O)N(c3ccccc3)C(=O)[C@@H]12	i	0.19	i	i	i	i
Cc1ccc(N2CC(C(=O)Nc3cccnc3)CC2=O)cc1C (stereo not drawn)	i	1.81	i	i	i	i
Cc1ccccc1N1CCN(Cc2c[nH]c3ccccc23)CC1	i	-5.5*	i	i	i	i
Cc1cc(O)cc(C)c1NS(=O)(=O)c1ccc2ccccc2c1	i	-6.6*	i	i	i	i
Cc1ccc(S(=O)(=O)Oc2ccccc2/C=N/O)cc1	i	-6.89*	i	i	i	i
CC(=O)c1ccc(S(=O)(=O)N2CCC(NC(=O)Nc3cccc(F)c3)CC2)cc1	i	1.73	i	i	i	-7.89*
O=C(C1CC(=O)N(c2ccccc2)C1)N1CCN(c2ccc(F)cc2)CC1 (stereo not drawn)	i	0.32	i	i	i	i
OC(CNCc1ccccc1Cl)C(F)(F)F (stereo not drawn)	i	-0.02	i	.	i	i
CC1(C)O[C@@H]2[C@H](O1)[C@@H](COS(=O)(=O)O)O[C@H]2n1cc(Br)c(=O)[nH]c1=O	.	.	.	.	.	i
Cc1c(C(=O)NCc2cccnc2)sc2nc(-c3ccc(F)cc3)cn12	i	-0.96	i	i	i	-21.9*
CN(C)CCOC(C1CCCCC1)C1CCCCC1	i	-4.59*	i	i	i	i
COc1ccc(-c2sc(Nc3ccccc3)n[n+]2-c2ccccc2)cc1Br	i	.	i	.	i	i
O=C(Nc1ccc(Cl)c([N+](=O)[O-])c1)C(Sc1ccccc1)c1ccccc1 (stereo not drawn)	i	1.37	100*	+	i	i
